Among the data in PubChem BioAssay (EPA / NIEHS) are AC50 and outcome values, retold here.

As usually defined, the AC50 is the midpoint of the concentration-response curve, whichever way the signal moves.

A short description of test [1]: BSK_LPS_PGE2: BioMAP Diversity Plus: LPS Assay for Prostaglandin E2 (PGE2) Biomarker Activity (AID 2283082). The following applies: primary human HUVEC with PBMC; actives raise or lower the signal. In a few lines: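 PGE2 release measured by ELISA in an LPS-activated co-culture of human umbilical vein endothelial cells and peripheral blood mononuclear cells, read at 24 h post-dosing. DMSO served as baseline for bidirectional curve fitting.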

Read-out in test [2]: Macrophage colony-stimulating factor (MCSF), CSF1 (gene 1435)
The experiment in a line: BSK_LPS_MCSF: BioMAP Diversity Plus: LPS Assay for Macrophage colony-stimulating factor (MCSF) Biomarker Activity (AID 2283083). The note with it: primary human HUVEC with PBMC; actives raise or lower the signal. In a few lines:
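Compound is added to a human vascular primary co-culture of umbilical vein endothelium and blood mononuclear cells. After 24 h, M-CSF is quantified by ELISA. Signal changes are fitted in both directions against DMSO.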

Read-out in test [3]: Tissue Factor, F3 (gene 2152)
Description: BSK_LPS_TissueFactor: BioMAP Diversity Plus: LPS Assay for Tissue Factor Biomarker Activity (AID 2283084). The note with it: primary human HUVEC with PBMC; actives raise or lower the signal. In a few lines: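 In this co-culture system of umbilical vein endothelium with PBMC, stimulated with LPS, cell-surface CD142 is detected by ELISA at 24 h. Endpoint values derive from bidirectional fitting, DMSO serving as baseline.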

Read-out in test [4]: Tumor necrosis factor (Homo sapiens) (UniProt P01375)
The experiment in a line: BSK_LPS_TNFa: BioMAP Diversity Plus: LPS Assay for Tumour Necrosis Factor alpha (TNFa) Biomarker Activity (AID 2283085).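 As to AC50: TNFa protein level quantified by ELISA in the co-culture.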 The following applies: primary human HUVEC with PBMC; actives raise or lower the signal. In a few lines: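 TNFa was quantified by ELISA in LPS-activated co-cultures of human endothelial cells and PBMC, 24 h post-dosing. Both increases and decreases versus DMSO were fitted.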

Read-out in test [5]: Vascular cell adhesion molecule 1 (VCAM1), VCAM1 (gene 7412)
The experiment in a line: BSK_LPS_VCAM1: BioMAP Diversity Plus: LPS Assay for Vascular cell adhesion molecule 1 (VCAM1) Biomarker Activity (AID 2283086). The following applies: primary human HUVEC with PBMC; actives raise or lower the signal. In a few lines: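 VCAM-1 quantified by ELISA in an LPS-activated co-culture of human endothelial cells and peripheral blood mononuclear cells, read 24 h post-treatment. Fitted in both directions versus DMSO; parallel SRB staining flags overt cytotoxicity.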

Read-out in another test: CD38, CD38 (gene 952)
Description: BSK_SAg_CD38: BioMAP Diversity Plus: SAg Assay for CD38 Biomarker Activity (AID 2283087). The note with it: primary human HUVEC with PBMC; actives raise or lower the signal. In a few lines: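 CD38 quantified by ELISA (fluorescence) in a superantigen-activated endothelial cell–PBMC co-culture at 24 h post-dose. Activity fitted in both directions relative to DMSO; parallel SRB and Alamar Blue cytotoxicity read-outs.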

Read-out in another test: CD40, CD40 (gene 958)
The experiment in a line: BSK_SAg_CD40: BioMAP Diversity Plus: SAg Assay for CD40 Biomarker Activity (AID 2283088). The note with it: primary human HUVEC with PBMC; actives raise or lower the signal. In a few lines: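 Fluorescence ELISA read-out of CD40 from umbilical vein endothelium plus peripheral blood mononuclear cells, sampled 24 h after dosing. Values come from bidirectional curve fitting with DMSO as baseline.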

Read-out in another test: CD69, CD69 (gene 969)
Description: BSK_SAg_CD69: BioMAP Diversity Plus: SAg Assay for CD69 Biomarker Activity (AID 2283089).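 As to AC50: cell surface CD69 protein quantified by ELISA with fluorescence detection.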 The following applies: primary human HUVEC with PBMC; actives raise or lower the signal. In a few lines: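 ELISA, fluorescence read-out: CD69 on human umbilical vein endothelial cell + PBMC co-culture, 24 h post-dosing. Gain or loss of signal fitted bidirectionally against DMSO baseline.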

Read-out in test [6]: Monocyte Chemoattractant Protein-1 (MCP1), CCL2 (gene 6347)
The experiment in a line: BSK_SAg_MCP1: BioMAP Diversity Plus: SAg Assay for Monocyte Chemoattractant Protein-1 (MCP1) Biomarker Activity (AID 2283090). The note with it: primary human HUVEC with PBMC; actives raise or lower the signal. In a few lines: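 Values derive from bidirectional fitting of ELISA-measured MCP1 against DMSO controls. Readings were taken 24 h after dosing human vascular endothelial cells co-cultured with peripheral blood mononuclear cells under superantigen stimulation.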

Read-out in test [7]: E-selectin (Homo sapiens) (UniProt P16581)
The experiment in a line: BSK_SAg_Eselectin: BioMAP Diversity Plus: SAg Assay for Eselectin Biomarker Activity (AID 2283091). The note with it: primary human HUVEC with PBMC; actives raise or lower the signal. In a few lines:
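Primary human endothelial cells and peripheral blood mononuclear cells were co-cultured and exposed to chemical for 24 hours. E-selectin levels were then quantified by ELISA, with bidirectional curve fitting normalised to DMSO controls.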

Read-out in test [8]: Monokine induced gamma interferon (MIG), CXCL9 (gene 4283)
Description: BSK_SAg_MIG: BioMAP Diversity Plus: SAg Assay for Monokine induced gamma interferon (MIG) Biomarker Activity (AID 2283092). The following applies: primary human HUVEC with PBMC; actives raise or lower the signal. In a few lines:
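ELISA readout of MIG/CXCL9; primary human umbilical vein endothelial cells co-cultured with peripheral blood mononuclear cells; 24 h post-dose; gain/loss fit vs DMSO baseline.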

Test [9] is described as follows: BSK_SAg_PBMCCytotoxicity: PBMC Cytotoxicity Assessment in the BioMAP Diversity Plus: SAg Assay (AID 2283093).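 Also: fitted both ways against DMSO so a hit may be loss or gain of signal.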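 As to AC50: PBMC superantigen activated with SEB plus TSST-1 one hour after compound addition.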 The note with it: primary human HUVEC with PBMC. In a few lines:
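PBMC viability by Alamar Blue reduction, fluorescence read at 546/580 nm after 6 h dye exposure. Cells were dosed 1 h before SEB plus TSST-1 activation (20 ng/mL final each), then held 90 h; endothelial/PBMC human co-culture.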

Read-out in test [10]: Interleukin-8 (IL8), CXCL8 (gene 3576)
The experiment in a line: BSK_SAg_IL8: BioMAP Diversity Plus: SAg Assay for Interleukin-8 (IL8) Biomarker Activity (AID 2283094). The following applies: primary human HUVEC with PBMC; actives raise or lower the signal. In a few lines:
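ELISA readout of IL-8 from a superantigen-activated endothelial/PBMC primary human co-culture, taken 24 h post-dosing and fitted in both directions against DMSO; parallel SRB total-protein staining flags overt cytotoxicity.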

Test [11] is described as follows: BSK_SAg_Proliferation: Cell Proliferation Assessment in the BioMAP Diversity Plus: SAg Assay (AID 2283095).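 Also: relative cell number as total protein by SRB absorbance in sub-confluent culture.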 The following applies: primary human HUVEC with PBMC. In a few lines:
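Relative cell number in the endothelial cell/PBMC co-culture was quantified at 96 h by SRB staining (0.1% SRB, 10% TCA fixation, read at 560 nm). Curves were fitted in both directions relative to DMSO baseline.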

Test [12] in a line: BSK_SAg_SRB: Viability Assessment in the BioMAP Diversity Plus: SAg Assay (AID 2283096).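 Also: cells read one day after compound addition; hits may be either gain or loss of signal compared with DMSO.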 The note with it: primary human HUVEC with PBMC. In a few lines: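 Compounds were added to a human vascular co-culture of umbilical vein endothelium and PBMC. After 24 h, parallel cultures were fixed with 10% TCA, stained with 0.1% sulforhodamine B and read at 560 nm. Gain or loss of signal was fitted relative to DMSO.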

Structures are written as SMILES. Several values for one entry are separate records, joined by “and”; a condition that tells them apart may be missing. Identical values can stand only once. The source holds several records for some structures; these can differ, active in one and inactive in another. Activity calls are given as the source filed them. The calls were made as follows: active = hit-call score of the fitted dose curve at least 0.9, where 1 is the maximum; inactive = score below 0.9.

Tumor necrosis factor (Homo sapiens), sequence (P01375 whole entry, looked up): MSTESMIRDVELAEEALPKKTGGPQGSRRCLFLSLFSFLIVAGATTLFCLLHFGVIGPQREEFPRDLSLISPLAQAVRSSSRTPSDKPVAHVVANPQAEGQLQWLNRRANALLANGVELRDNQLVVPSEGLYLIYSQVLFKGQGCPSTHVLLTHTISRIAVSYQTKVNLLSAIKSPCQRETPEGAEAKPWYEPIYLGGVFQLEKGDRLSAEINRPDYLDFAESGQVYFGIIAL
E-selectin (Homo sapiens), sequence (P16581 whole entry, looked up): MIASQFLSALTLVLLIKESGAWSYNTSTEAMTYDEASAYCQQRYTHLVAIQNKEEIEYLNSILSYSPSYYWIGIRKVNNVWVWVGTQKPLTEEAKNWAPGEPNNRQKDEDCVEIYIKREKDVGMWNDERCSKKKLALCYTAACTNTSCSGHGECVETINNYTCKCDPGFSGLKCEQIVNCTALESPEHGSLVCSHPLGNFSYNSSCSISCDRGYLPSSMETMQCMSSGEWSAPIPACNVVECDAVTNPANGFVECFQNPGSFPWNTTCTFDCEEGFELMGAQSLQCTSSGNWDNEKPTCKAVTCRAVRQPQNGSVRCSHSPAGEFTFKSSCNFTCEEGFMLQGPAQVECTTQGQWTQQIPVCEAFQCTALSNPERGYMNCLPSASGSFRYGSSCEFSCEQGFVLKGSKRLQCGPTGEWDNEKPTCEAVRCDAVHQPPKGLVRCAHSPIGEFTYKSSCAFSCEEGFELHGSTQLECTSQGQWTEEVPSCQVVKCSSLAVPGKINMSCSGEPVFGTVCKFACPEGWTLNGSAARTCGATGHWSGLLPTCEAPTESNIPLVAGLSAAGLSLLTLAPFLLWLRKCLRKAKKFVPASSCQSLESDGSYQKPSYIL

In the case of `C[C@]12C=CC3=C4CCC(=O)C=C4CC[C@H]3[C@@H]1CC[C@@H]2O`, the AC50 in test [1] is 7.31 µM (active); in test [2], 9.08 µM (active); in [5] it was 10.3 µM (active); with CD38, CD38 (gene 952), 4.63 µM (active); with CD40, CD40 (gene 958) it was 9.73 µM (active). Besides, the outcome in test [3] was “inactive”; in [4], “inactive”; in the test with CD69, CD69 (gene 969) it was “inactive”; in [6], “inactive”; in [7], “inactive”; in test [8], “inactive”. The outcome in test [9], in [10] and in test [11] was inactive.

In the case of `O=P(OCCCl)(OCCCl)OCCCl`, the outcome in [1] was “inactive”; in test [2], “inactive”; in test [3], “inactive”; in test [4], “inactive”; in test [5], “inactive”; in the test with CD38, CD38 (gene 952), “inactive”. The outcome in the test with CD40, CD40 (gene 958) was “inactive”; with CD69, CD69 (gene 969), “inactive”; in [6] it was “inactive”; in test [7], “inactive”; in test [8], “inactive”; in test [9], “inactive”. Besides, the result in [10] and in test [11] was inactive.

As for `O=C(O)C1C2CCC(O2)C1C(=O)O` (configuration not stated), the outcome in test [1] is “inactive”; in [2] it was “inactive”; in test [3] it was “inactive”; in test [5] it was “inactive”; with CD38, CD38 (gene 952), “inactive”; in the test with CD40, CD40 (gene 958), “inactive”. Moreover, the outcome in the test with CD69, CD69 (gene 969) was “inactive”; in test [6], “inactive”; in test [7] it was “inactive”; in test [8], “inactive”; in [9], “inactive”; in [10], “inactive”. The half-maximal activity concentration (AC50) in [4] was 6.16 µM (active); in [11] it was 18.6 µM (active).

Take `CCNS(=O)(=O)C(F)(F)C(F)(F)C(F)(F)C(F)(F)C(F)(F)C(F)(F)C(F)(F)C(F)(F)F`: the result in [1], in test [2], in test [3], in test [4], in test [5] and in test [6] was inactive. Further, the result in [7], in test [8], in [9], in [10] and in [12] was inactive. Besides, the AC50 is 49 µM (active) in [2]; 1.1 µM (active) in test [4]; 30 µM (active) in test [5]; 19.3 µM (active) and 48.6 µM (active) and 30 µM (active) with CD38, CD38 (gene 952); 12.2 µM (active) and 36.6 µM (active) and 30.4 µM (active) in the test with CD40, CD40 (gene 958); 5.71 µM (active) and 24.7 µM (active) and 20.2 µM (active) with CD69, CD69 (gene 969). Besides, the concentration at half-maximal activity (AC50) in [6] is 48.7 µM (active); in test [7] it was 30 µM (active); in [8], 49.1 µM (active); in test [9], 48 µM (active); in [10], 30 µM (active); in test [11], 19.3 µM (active) and 45 µM (active) and 23.6 µM (active). The concentration at half-maximal activity (AC50) in test [12] is 43.3 µM (active) and 51.2 µM (active).

With `c1ccc(N=Nc2ccccc2)cc1`, the outcome is “inactive” in test [1]; “inactive” in test [2]; “inactive” in test [3]; “inactive” in test [4]; “inactive” in [5]; “inactive” with CD38, CD38 (gene 952). In addition, the outcome with CD40, CD40 (gene 958) was “inactive”; with CD69, CD69 (gene 969), “inactive”; in test [6], “inactive”; in test [7] it was “inactive”; in [8] it was “inactive”; in test [9], “inactive”. Besides, the result in test [10] and in test [11] was inactive.

Take `ClC1=C(Cl)C2(Cl)C3C(Cl)C=CC3C1(Cl)C2(Cl)Cl` (configuration not stated): the outcome in test [1] was inactive. Also, the AC50 in [2] was 29.5 µM (active); in test [3], 32.2 µM (active); in [4] it was 33.5 µM (active); in [5], 33.7 µM (active); in the test with CD38, CD38 (gene 952), 32.6 µM (active); in the test with CD40, CD40 (gene 958) it was 25.7 µM (active). In addition, the AC50 was 31.8 µM (active) with CD69, CD69 (gene 969); 31.6 µM (active) in test [6]; 31.1 µM (active) in test [7]; 36.8 µM (active) in test [8]; 13 µM (active) in test [9]; 27.9 µM (active) in test [10]. The AC50 in test [11] was 10.9 µM (active).

In the case of `OCCCBr`, the outcome is “inactive” in test [1]; “inactive” in test [2]; “inactive” in test [3]; “inactive” in test [4]; “inactive” in [5]; “inactive” in the test with CD38, CD38 (gene 952). In addition, the outcome was “inactive” in the test with CD40, CD40 (gene 958); “inactive” with CD69, CD69 (gene 969); “inactive” in [6]; “inactive” in test [7]; “inactive” in test [8]; “inactive” in test [9]. Moreover, the result in test [10] and in test [11] was inactive.

For `CCC(C)c1ccc(O)cc1` (configuration not stated), in test [1], the concentration at half-maximal activity (AC50) is 4.17 µM (active). For the same molecule, the outcome in test [2] is “inactive”; in test [3] it was “inactive”; in test [4] it was “inactive”; in test [5], “inactive”; in the test with CD38, CD38 (gene 952) it was “inactive”; with CD40, CD40 (gene 958) it was “inactive”. Besides, the outcome is “inactive” with CD69, CD69 (gene 969); “inactive” in test [6]; “inactive” in test [7]; “inactive” in test [8]; “inactive” in test [9]; “inactive” in test [10]. For the same molecule, the outcome in [11] was inactive.
